# Compound activity (PubChem BioAssay)
# PrP UTR inh = inhibition of PrP 5' UTR reporter expression; cell-based PrP 5' UTR mRNA reporter, plate reader; inhibition, % (test concentration not listed); actives 0.35% (n = 340,000); AID 488862, 2010; in the data active means inhibition above about 52%; further: 0 = median of the neutral control wells
# PfHsp40 yeast = rescue of yeast from PfHsp40 toxicity, primary screen, S. cerevisiae, ATP luminescence; actives 0.68% (n = 340,000); S. cerevisiae expressing PfHsp40, growth rescue; growth rescue, % at 12.5 µM; in the data active means growth rescue above about 28%, passing the limit was not always enough; inconclusive means no clear call, values can overlap the other calls;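 further: yeast W303a lacking pdr1 and pdr3 grown in galactose medium; growth measured after three days at 30 °C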
# PrPC TRFRET = inhibitors of human cell surface prion protein PrPC, primary screen, cell-based, TR-FRET | Major prion protein (Homo sapiens), P04156 | TR-FRET read-out | inhibition, % at 13.8 µM | actives 0.43% (n = 370,000) | AID 720596, 2013; in the data active means inhibition above about 24%; further: 0% = median of the test wells and 100% = reference compound wells
# DUSP3 inh = VHR1 phosphatase inhibitors, primary screen, biochemical, absorbance, uHTS. recombinant VHR phosphatase, pNPP absorbance. inhibition, % at 13.3 µM. Dual specificity protein phosphatase 3 (Homo sapiens), P51452. AID 1654, 2009. actives 0.52% (n = 290,000); in the data active means inhibition above about 50%
# Target sequence (P51452 whole entry, looked up): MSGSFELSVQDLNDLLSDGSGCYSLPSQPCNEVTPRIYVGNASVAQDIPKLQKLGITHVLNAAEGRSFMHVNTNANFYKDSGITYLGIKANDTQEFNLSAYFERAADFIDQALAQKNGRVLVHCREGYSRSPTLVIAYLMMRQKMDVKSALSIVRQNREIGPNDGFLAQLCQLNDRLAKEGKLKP
# BJeLR lethal = MLPCN primary cell-based screen for lethality selective to Ras in HRASV12 cells | BJeLR (HRASV12) viability, CellTiter-Glo ATP luminescence, 48 h | actives 0.17% (n = 300,000) | inhibition, % (no concentration beside the values) | AID 1554, 2009; in the data active means inhibition above about 50%; inconclusive means no clear call, values can overlap the other calls
# MazEF act = activators of E. coli MazEF toxin-antitoxin RNase, primary screen, biochemical, fluorescence, uHTS; Endoribonuclease toxin MazF (Escherichia coli (strain K12)), P0AE70; FAM/BHQ RNA-DNA oligo cleavage fluorescence, 5 h; activation, % at 20 µM; actives 0.32% (n = 350,000); AID 504720, 2011; in the data active means activation above about 50%
# Target sequence (P0AE70 whole entry, looked up): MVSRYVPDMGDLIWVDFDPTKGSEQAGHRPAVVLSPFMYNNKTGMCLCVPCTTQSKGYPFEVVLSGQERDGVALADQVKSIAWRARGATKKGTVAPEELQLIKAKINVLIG
# Active calls of the source: *; i = inactive; ? = inconclusive; · = not tested or not shown; + = active, no number; ! = repeats disagree. Rows were chosen to be rich in hits. Some 2.1% of all compounds tested hit in one or more screens of this group.
SMILES,PrP UTR inh,PfHsp40 yeast,PrPC TRFRET,DUSP3 inh,BJeLR lethal,MazEF act
O=C(COc1ncnc2ccccc12)Nc1cccc(S(=O)(=O)N2CCOCC2)c1,-17,0,7,26,9,11
COc1ccccc1NC1=C(NC(C)=O)C(=O)c2ccccc2C1=O,-9,1,-61,3,-3,218*
Cc1cc(NC(=O)/C(C#N)=C\c2ccc(-c3ccc(SC(F)F)cc3)o2)n(-c2ccccc2)n1,-17,1,4,·,·,432*
O=C(COC(=O)c1cccc(F)c1)Nc1ccc(Cl)cn1,-18,0,1,·,·,-16
CC(C)N1CCCCC(NC(=O)c2cccs2)C1=O (stereo not drawn),·,·,-3,·,·,·
Nn1c(SCC(=O)Nc2ccc3c(c2)OCO3)nnc1-c1ccccc1,-45,-3,2,-7,1,-3
COc1cccc(C(C(=O)NC(C)(C)C)N(Cc2ccc(F)cc2)C(=O)CCC(=O)Nc2cc(C)on2)c1OC (stereo not drawn),-10,1,7,32,-1,3
COc1cccc(OC)c1OCCCNC1CCCC1,3,0,8,39,3,5
Cc1[nH]c2ccccc2c1/C=N/NC(=O)c1ccc(N)cc1,-15,1,-4,58*,9,1
COc1cc2c(cc1OC)/C(=C/C(=O)c1ccccc1)NCC2,3,41*,1,36,7,3
O=C(NC(=S)/C(=C1\CCCCCN1)[N+](=O)[O-])c1ccccc1,59*,1,·,·,·,1
CC1(C)Cc2ccccc2-c2nnc(SCC(=O)Nc3ccc4c(c3)OCO4)n21,-24,1,26*,-13,5,-4
O=C1c2ccccc2NC(c2ccc(Br)o2)N1O (stereo not drawn),-34,-1,-3,·,·,-1
OCC1SC(O)C(O)C(O)C1O (stereo not drawn),·,·,3,·,·,·
O=C1CC(O)(C(F)(F)F)Oc2c1ccc1ccccc21 (stereo not drawn),-61,54*,-2,-6,2,-3
C[C@H]1[C@@H](OC(=O)Nc2cc(Cl)ccc2Cl)CC[C@@]23CCCN2C(=O)CCC[C@@H]13,·,·,6,·,·,·
O=C(CCN1C(=O)c2ccccc2C1=O)NC(=S)Nc1ccccc1,-16,0,3,14,15,-3
O=C1CC(N2CCN(c3nc4ccccc4s3)CC2)C(=O)N1Cc1cccs1 (stereo not drawn),-18,99*,-6,23,-1,-10
C#CCNC(=O)C[C@H]1C[C@@]2(C(=O)OC)C(=C[C@H](COCc3ccccc3)O[C@@H]2C)N(Cc2ccc(Cl)cc2Cl)C1=O,·,·,-3,·,·,·
Cc1cc(C)c2nc(NNC(=O)c3ccc(S(=O)(=O)N4CCCCC4)cc3)sc2c1,-24,0,13,-4,14,7
NC(=O)c1ccsc1NC(=O)CCS(=O)(=O)c1ccc(Cl)cc1,-1,5,-4,·,·,0
C[C@@H]1CN([C@H](C)CO)C(=O)c2cc(NC(=O)Nc3ccc(F)cc3)ccc2O[C@H]1CN(C)C(=O)Nc1ccc(C(F)(F)F)cc1,-20,47*,·,·,·,-8
O=c1ccc2cc3c([nH]c4ccc(Br)cc43)oc-2c1O,-23,228*,-13,-9,12,·
CCCCCCCC(=O)NNC(=O)Cc1ccccc1,-19,0,·,5,-3,-8
CCSc1ncc(Cl)c(C(=O)Nc2sc3c(c2C(=O)NCc2cccnc2)CCCC3)n1,-22,0,2,20,1,112*
SMILES,PrP UTR inh,PfHsp40 yeast,PrPC TRFRET,DUSP3 inh,BJeLR lethal,MazEF act
Cc1cc(-c2ccccc2)c2c3c(c(-c4ccccc4)n2n1)c(=O)n(C)c(=O)n3C,-51,-1,·,5,-2,+
Cn1cccc1/C=C1\SC(=O)N(c2ccc(O)cc2)C1=O,-25,0,-12,3,-5,262*
C[C@@H]1CC[C@@]23COC(=O)C2=CCC[C@@H]3[C@@]1(C)CC/C(=C/CO)CO,-27,0,-4,·,·,-1
Cc1nn(C(C)C(=O)N2CCCCC2)c(=O)c2c1sc1ccccc12 (stereo not drawn),-12,-1,0,-2,5,7
O=[N+]([O-])c1ccc(N2CCCCCC2)c2nonc12,-11,0,-46,4,-5,i
O=C(Nc1ccccc1)c1sc(Cl)nc1-c1ccccc1,-19,-2,-5,-10,1,12
CCCc1ccc2oc(C(=O)NCCc3nc(C(=O)OCC)cs3)c(C)c2c1,-36,40*,-1,25,-6,8
N#Cc1ccccc1NC(=O)C(=O)NCCCN1CCCC1=O,-13,1,12,·,-14,3
O=C(N/N=C/c1cccc([N+](=O)[O-])c1O)c1cccs1,1,0,9,56*,-3,-3
CCCCN(C)c1c(C)nc2ccc(C(=O)NCc3ccc(OC)cc3)cn12,·,·,0,·,·,·
NS(=O)(=O)c1cccc(Nc2nc3ccccc3nc2NS(=O)(=O)c2ccc(Cl)cc2)c1,16,-2,8,·,·,26
O=C(NCc1ccncc1)c1ccccc1Nc1ccc(SC(F)F)cc1,4,474*,-1,-9,-4,8
COc1cc2[nH]c(C(=O)Nc3ccc(F)cc3)cc2c(OC)c1OC,-16,1,5,53*,4,·
COc1cc(C(CC(=O)Nc2ncccc2C)N2Cc3ccccc3C2=O)cc(OC)c1OC (stereo not drawn),-8,2,5,53*,-1,0
Cc1ccc(S(=O)(=O)N(C)c2ccc(C(=O)N(CC(C)C)C3CCS(=O)(=O)C3)cc2)cc1 (stereo not drawn),-19,-1,-5,·,5,0
Cc1ccc(-c2nc(SC(C)C(=O)NC3CC3)n[nH]2)cc1 (stereo not drawn),·,·,7,·,·,5
Cc1cc(C(=O)C(C(c2ccccc2)N2CCOCC2)N2CCOCC2)ccc1Cl (stereo not drawn),-20,0,-2,·,·,4
Cc1cc(/C=C2\C(=O)NC(=O)N(c3ccc(Cl)cc3)C2=O)c(C)n1C,-6,-1,6,1,2,35
Cc1ccc(-n2c(Cl)c(Cl)nc(Cl)c2=O)cc1,-79,42*,·,-8,·,4
Cc1ccc(-c2ccc3c(c2)O[C@H](CN(C)C(=O)Nc2ccc(C(F)(F)F)cc2)[C@H](C)CN([C@H](C)CO)S3(=O)=O)cc1,·,·,-3,·,·,·
COc1ccc(NC(=O)Cc2ccc(-c3ccccc3)cc2)cn1,5,86*,8,14,6,-1
